Records with an inconclusive call do not appear. Active and inactive are the calls of the source. Unless noted, calls come from the whole dose curve; as a rule, active = well fitted curve in the direction sought with a large enough effect; inconclusive = small, poorly fitted or top-dose-only effect, or another doubt; inactive = no such curve, though single readings can be large; an effect the other way counts as inactive or inconclusive.
Key:
[1] = biological target: Lysosomal acid glucosylceramidase (Homo sapiens) (UniProt P04062); assay: Glucocerebrosidase-p2 (AID 348; in the data active = potency below about 10 µM; note: potency is the fitted concentration of half-maximal effect); settings: purified GBA, blue fluorogenic substrate, 40 min
Lysosomal acid glucosylceramidase (Homo sapiens), sequence (P04062 whole entry, looked up): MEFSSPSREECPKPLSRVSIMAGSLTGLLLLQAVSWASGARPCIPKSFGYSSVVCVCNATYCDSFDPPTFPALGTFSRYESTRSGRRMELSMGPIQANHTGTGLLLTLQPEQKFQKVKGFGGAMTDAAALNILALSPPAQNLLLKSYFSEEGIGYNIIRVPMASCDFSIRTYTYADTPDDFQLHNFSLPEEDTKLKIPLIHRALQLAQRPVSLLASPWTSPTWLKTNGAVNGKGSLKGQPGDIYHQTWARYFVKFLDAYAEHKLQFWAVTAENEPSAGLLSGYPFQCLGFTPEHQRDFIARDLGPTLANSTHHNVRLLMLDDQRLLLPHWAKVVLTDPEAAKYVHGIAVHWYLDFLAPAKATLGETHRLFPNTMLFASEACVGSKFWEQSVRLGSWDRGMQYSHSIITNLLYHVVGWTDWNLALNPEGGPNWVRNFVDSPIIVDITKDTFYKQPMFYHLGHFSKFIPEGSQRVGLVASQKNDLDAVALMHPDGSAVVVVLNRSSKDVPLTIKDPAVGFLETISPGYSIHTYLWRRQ
Summary of the method: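 Compounds titrated from 0.6 nM upwards against 0.2 nM enzyme in pH 5.9 citric acid/KH2PO4, taurocholate, tween-20; blue fluorogenic substrate 80 uM, 40 min room temperature, stopped and read Ex 365/Em 440 for AC50.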

[2] = AP1 Signaling Pathway (AID 357; active = well fitted curve in either direction with a large enough effect, not every such curve was filed as active;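 note: ME-180 reporter cells stimulated with EGF at its EC50 level; % is set by controls: 0 for no effect and ±100 for the full control effect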); settings: ME-180 AP-1-bla reporter, EGF-induced, beta-lactamase ratio, 5 h; at 7.69 µM (top of the series) unless noted
Summary of the method: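 A ratiometric CCF4 readout (405 nm excitation; 460 and 530 nm emission) quantified AP-1-driven beta-lactamase in ME-180 cells after 5 h with compound and EC50 EGF; AC50 values were derived for activators and inhibitors.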

[3] = biological target: Cytochrome P450 1A2 (Homo sapiens) (UniProt P05177); assay: p450-cyp1a2 (AID 410; calls by dose curve; note: potency is the fitted concentration of half-maximal effect;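 for activity change, negative = inhibition: -100% = full effect of reference inhibitor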); settings: recombinant CYP1A2, luciferin-ME demethylation, luminescence; series mostly up to 57 µM
Cytochrome P450 1A2 (Homo sapiens), sequence (P05177 whole entry, looked up): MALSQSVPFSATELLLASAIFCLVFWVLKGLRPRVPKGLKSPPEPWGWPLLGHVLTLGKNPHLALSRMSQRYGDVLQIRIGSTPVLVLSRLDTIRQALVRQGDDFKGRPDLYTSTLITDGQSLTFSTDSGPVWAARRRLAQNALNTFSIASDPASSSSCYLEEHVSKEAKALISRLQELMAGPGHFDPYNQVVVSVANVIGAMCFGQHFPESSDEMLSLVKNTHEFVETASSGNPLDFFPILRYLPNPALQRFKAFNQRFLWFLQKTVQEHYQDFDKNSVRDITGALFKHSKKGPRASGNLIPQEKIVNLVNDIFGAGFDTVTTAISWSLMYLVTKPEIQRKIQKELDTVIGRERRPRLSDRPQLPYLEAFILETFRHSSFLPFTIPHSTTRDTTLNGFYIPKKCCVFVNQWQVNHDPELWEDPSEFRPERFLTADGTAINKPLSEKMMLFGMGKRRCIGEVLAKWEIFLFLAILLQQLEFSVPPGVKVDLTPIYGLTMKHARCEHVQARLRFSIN
Summary of the method: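 Inhibition was calculated relative to 57 uM furafylline (full inhibition). The reaction used human CYP1A2 at 20nM with Luciferin-ME at its Km, 100uM, driven by an NADPH-regenerating system for 60 min at room temperature.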

[4] = NFAT Signaling Pathway (AID 444; active = well fitted curve in either direction with a large enough effect, not every such curve was filed as active;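 note: carbachol stimulus at about its EC50 of 1 µM final; % is set by controls: 0 for no effect and ±100 for the full control effect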); settings: Jurkat NFAT-bla M1, carbachol, beta-lactamase ratio, 5 h; at 7.69 µM (top of the series) unless noted
Summary of the method: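 Jurkat cells carrying an NFAT-driven β-lactamase reporter and co-transfected muscarinic M1 receptor were treated with compound plus carbachol (1 uM final, an EC50 level) for 5 h at 37 °C. CCF4 loading followed for 1 h at RT; 460/530 nm ratio gave %activity.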

[5] = Stat Signaling Pathway (AID 446; active = well fitted curve in either direction with a large enough effect, not every such curve was filed as active;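 note: ME-180 cervical cancer cells given 40 pM IL-6 alongside compound; SIE-controlled beta-lactamase reporter measured as 460/530 nm FRET emission ratio; % is set by controls: 0 for no effect and ±100 for the full control effect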); settings: ME-180 SIE beta-lactamase reporter, IL-6 stimulated, 5 h; at 7.69 µM (top of the series) unless noted
Summary of the method: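 ME-180 SIE-bla cells; overnight plating; cpd + IL-6 40 pM, 5 h, 37 C; LiveBLAzer 2.5 h RT; 460/530 nm emission ratio. Normalized to 300 pM IL-6 and 125 nM JAK inhibitor controls.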

[6] = biological target: Glucocorticoid receptor (Homo sapiens) (UniProt P04150); assay: GR-GFP Redistribution (AID 450;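 active = compounds whose dose series gives a full or clear partial fitted curve of increased nuclear translocation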; note: potency is the fitted concentration of half-maximal effect); settings: U2OS GR-GFP nuclear translocation, laser cytometry, 2 h
Glucocorticoid receptor (Homo sapiens), sequence (P04150 whole entry, looked up, the tested form may be a part): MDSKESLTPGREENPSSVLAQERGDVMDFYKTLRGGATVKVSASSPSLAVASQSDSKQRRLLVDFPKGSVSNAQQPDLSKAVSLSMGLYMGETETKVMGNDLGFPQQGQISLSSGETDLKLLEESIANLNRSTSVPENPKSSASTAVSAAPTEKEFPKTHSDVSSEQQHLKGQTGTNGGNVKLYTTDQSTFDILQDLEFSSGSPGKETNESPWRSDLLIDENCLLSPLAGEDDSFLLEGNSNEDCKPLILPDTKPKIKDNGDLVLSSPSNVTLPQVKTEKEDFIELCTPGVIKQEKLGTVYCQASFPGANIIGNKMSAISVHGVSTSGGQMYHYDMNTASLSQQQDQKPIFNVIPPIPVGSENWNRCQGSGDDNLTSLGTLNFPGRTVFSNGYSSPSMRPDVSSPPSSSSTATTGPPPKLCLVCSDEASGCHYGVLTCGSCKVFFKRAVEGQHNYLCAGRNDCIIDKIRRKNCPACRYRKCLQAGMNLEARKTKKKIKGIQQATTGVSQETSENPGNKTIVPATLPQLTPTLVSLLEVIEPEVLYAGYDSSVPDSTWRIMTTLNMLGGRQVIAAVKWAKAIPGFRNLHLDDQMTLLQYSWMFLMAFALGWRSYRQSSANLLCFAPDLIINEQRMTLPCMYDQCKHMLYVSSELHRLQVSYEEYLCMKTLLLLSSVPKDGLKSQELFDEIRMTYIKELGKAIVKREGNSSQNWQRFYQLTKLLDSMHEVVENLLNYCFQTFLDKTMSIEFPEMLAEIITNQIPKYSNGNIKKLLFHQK

[7] = biological target: Glucocorticoid receptor (Homo sapiens) (UniProt P04150); assay: GR-EFC Redistribution (AID 451; calls by dose curve; note: potency is the fitted concentration of half-maximal effect); settings: CHO-K1 GR-EFC translocation, beta-gal luminescence, 2 h
Summary of the method: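 CHO-K1 cells stably expressing nuclear-localized β-gal enzyme acceptor and GR fused C-terminally to the enzyme donor fragment; ligand-driven nuclear translocation restores β-gal by complementation. Compounds titrated up to 46 uM final, 2 h at 37 °C; luminescence read.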

[8] = biological target: Mitogen-activated protein kinase 10 (Mus musculus) (UniProt Q61831); assay: JNK3 AlphaScreen Assay (AID 530; active = well fitted curve in either direction with a large enough effect, not every such curve was filed as active;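 note: kinase came from lysate of stimulated human HepG2 cells; signal reports phosphorylation of biotinylated GST-cJun 1-79 at Ser73 with 10 µM ATP; % is set by controls: 0 for no effect and ±100 for the full control effect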); settings: JNK3 lysate, c-Jun phosphorylation; series mostly up to 57.1 µM
Summary of the method: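 JNK3 came from HepG2 lysates pre-activated with IL-1beta and TNF-alpha and phosphorylated biotinylated GST-cJun (1-79) at 10 uM ATP, pH 7.6, room temperature. Compounds were titrated. AlphaScreen signal used anti-phospho-cJun (Ser73) antibody.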

[9] = biological target: 3',5'-cyclic-AMP phosphodiesterase 4B (Homo sapiens) (UniProt Q07343); assay: qHTS Assay for Inhibitors of PDE-IV (AID 607; active = well fitted activation curve with a large enough effect in the main read-out, with a control signal flat, not every such curve was filed as active; note: % of control where 0% means no effect); settings: HEK293 ACTOne CNG channel cells, membrane potential fluorescence; series mostly up to 22.9 µM
3',5'-cyclic-AMP phosphodiesterase 4B (Homo sapiens), sequence (Q07343 whole entry, looked up): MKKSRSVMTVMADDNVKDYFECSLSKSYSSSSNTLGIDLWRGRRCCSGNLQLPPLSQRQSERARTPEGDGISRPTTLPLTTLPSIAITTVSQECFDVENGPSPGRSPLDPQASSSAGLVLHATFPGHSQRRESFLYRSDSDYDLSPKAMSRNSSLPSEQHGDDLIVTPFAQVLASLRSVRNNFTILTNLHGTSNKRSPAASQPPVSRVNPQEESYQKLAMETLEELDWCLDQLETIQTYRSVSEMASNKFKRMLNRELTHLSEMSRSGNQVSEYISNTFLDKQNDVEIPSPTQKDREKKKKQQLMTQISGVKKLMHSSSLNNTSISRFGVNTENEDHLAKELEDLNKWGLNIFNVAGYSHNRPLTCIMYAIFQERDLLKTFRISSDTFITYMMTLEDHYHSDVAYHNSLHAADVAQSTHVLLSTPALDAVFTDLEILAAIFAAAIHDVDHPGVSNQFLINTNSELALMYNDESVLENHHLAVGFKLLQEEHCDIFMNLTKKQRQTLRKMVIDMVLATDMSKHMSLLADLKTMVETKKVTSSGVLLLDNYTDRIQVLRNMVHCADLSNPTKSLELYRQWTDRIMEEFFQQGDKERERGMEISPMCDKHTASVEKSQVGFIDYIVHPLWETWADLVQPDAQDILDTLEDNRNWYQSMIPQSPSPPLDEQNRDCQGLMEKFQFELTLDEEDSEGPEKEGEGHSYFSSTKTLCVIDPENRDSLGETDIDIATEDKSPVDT
Summary of the method: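 ACTOne HEK293 cells carry a modified cAMP-gated CNG channel and express endogenous PDE4; plated 1000 cells/well, compounds up to 22.9 uM final. Membrane-potential dye fluorescence (ex 535/em 590) was read; parental cells received 10 uM forskolin + 100 uM RO 20-1724.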

[10] = biological target: Cytochrome P450 3A4 (Homo sapiens) (UniProt P08684); assay: qHTS Assay for Inhibitors and Substrates of Cytochrome P450 3A4 (AID 884); settings: recombinant CYP3A4, Luciferin-PPXE luminescence; series mostly up to 57.1 µM; note: potency is the fitted concentration of half-maximal effect; nearly all actives have a fitted effect of over 50% in size
Summary of the method: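 20 nM human CYP3A4 with 25 uM Luciferin-PPXE (at KM) in 200 mM KPO4, preincubated 10 min with compound; NADPH regeneration started a 60 min RT reaction. Luciferin detected by luminescence, normalized to 57 uM ketoconazole as full inhibition.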

[11] = qHTS Assay for Lipid Storage Modulators (AID 1519; calls by dose curve); settings: Drosophila S3 cells, BODIPY lipid droplet/cell ratio, laser cytometry, cells loaded with oleic acid; for activity change, negative = inhibition: at 57.5 µM (top of the series)
Summary of the method: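 Cells seeded at 5,000 per well were treated with compounds over a concentration series and loaded with oleic acid (400 uM, as added). Lipid droplet fluorescence (488 nm excitation, 500-530 nm channel) was read by laser-scanning cytometry and normalized to 20 uM Triacsin C.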

[12] = biological target: Dual specificity protein kinase CLK4 (Homo sapiens) (UniProt Q9HAZ1); assay: qHTS Assay for Inhibitors of CDC-like Kinase 4 (Kinase-Glo Assay) (AID 1770); settings: recombinant Clk4, Kinase-Glo ATP depletion luminescence; series mostly up to 66.7 µM; note: % is set by controls: 0 for no effect and ±100 for the full control effect; nearly all actives have a fitted effect of over 65% in size
Dual specificity protein kinase CLK4 (Homo sapiens), sequence (Q9HAZ1 whole entry, looked up): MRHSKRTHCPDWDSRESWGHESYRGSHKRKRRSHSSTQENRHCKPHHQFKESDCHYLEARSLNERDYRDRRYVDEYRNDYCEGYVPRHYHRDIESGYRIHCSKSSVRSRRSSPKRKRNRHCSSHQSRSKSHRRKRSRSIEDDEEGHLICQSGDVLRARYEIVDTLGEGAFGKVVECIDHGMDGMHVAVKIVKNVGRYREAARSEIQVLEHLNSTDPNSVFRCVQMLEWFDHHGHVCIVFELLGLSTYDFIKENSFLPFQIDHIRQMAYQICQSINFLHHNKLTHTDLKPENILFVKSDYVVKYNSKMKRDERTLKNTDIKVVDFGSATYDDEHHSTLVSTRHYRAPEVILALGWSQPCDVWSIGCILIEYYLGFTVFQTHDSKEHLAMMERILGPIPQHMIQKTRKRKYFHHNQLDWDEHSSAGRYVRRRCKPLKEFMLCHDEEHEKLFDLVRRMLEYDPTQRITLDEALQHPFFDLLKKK
Summary of the method: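 Luminescent ATP-depletion read-out (Kinase-Glo) after 4.5 h room-temperature reaction of Clk4 (25 nM final) with RS peptide (100 uM) and ATP (1 uM), pH 7.5 Tris buffer with MgCl2 and DTT.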

[13] = biological target: Dual specificity protein kinase CLK4 (Homo sapiens) (UniProt Q9HAZ1); assay: qHTS Assay for Inhibitors of CDC-like Kinase 4 (ADP-Glo Assay) (AID 1771); settings: recombinant CLK4, ADP-Glo luminescence; series mostly up to 80 µM; note: % is set by controls: 0 for no effect and ±100 for the full control effect; nearly all actives have a fitted effect of over 70% in size
Summary of the method: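 Kinase reaction: Clk4 at 25 nM, RS repeat peptide substrate at 100 uM, ATP at 1 uM, 1 hr, room temperature. Product ADP detected as luciferase signal via ADP-Glo.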

[14] = biological target: Dual specificity protein kinase CLK4 (Homo sapiens) (UniProt Q9HAZ1); assay: qHTS Assay for Inhibitors of CDC-like Kinase 4 (ADP-FP Assay) (AID 1795); settings: Transcreener ADP fluorescence polarization; series mostly up to 50 µM;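 note: recombinant human CLK4 phosphorylating RS repeat peptide at 1 µM ATP; % is set by controls: 0 for no effect and ±100 for the full control effect; nearly all actives have a fitted effect of over 60% in size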
Summary of the method: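 Kinase activity was measured as ADP production using Transcreener orange tracer (4 nM) and ADP antibody (1 ug/mL) fluorescence polarization, with ADP calculated from a calibration curve. The 1 h reaction contained 6.25 nM Clk4, 1 uM ATP and 100 uM RS peptide at pH 7.5 with Mg2+.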

[15] = Primary qHTS for small molecule stabilizers of the endoplasmic reticulum resident proteome: Secreted ER Calcium Modulated Protein (SERCaMP) assay (AID 1508630); settings: SH-SY5Y GLuc-SERCaMP (Gaussia luciferase released on ER calcium loss) secretion, thapsigargin, luminescence; series mostly up to 38.4 µM; note: % is set by controls: 0 for no effect and ±100 for the full control effect
Summary of the method: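 GLuc-SERCaMP-expressing SH-SY5Y cells, pretreated 16 h with compound, are challenged with thapsigargin to empty ER calcium stores; after 4 h, coelenterazine is added directly to the medium and luminescence is imaged.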

[16] = biological target: Rap guanine nucleotide exchange factor 3 (Homo sapiens) (UniProt O95398); assay: Confirmatory qHTS for antagonist of cAMP-regulated guanine nucleotide exchange factor 3 (EPAC1) (AID 1645880); settings: EPAC1 Rap1B-BODIPY-GDP exchange, fluorescence; series mostly up to 115 µM;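 note: plate controls were DMSO only for no effect and full effect of the ATA control for full effect; nearly all actives have a fitted effect of over 55% in size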
Rap guanine nucleotide exchange factor 3 (Homo sapiens), sequence (O95398 whole entry, looked up): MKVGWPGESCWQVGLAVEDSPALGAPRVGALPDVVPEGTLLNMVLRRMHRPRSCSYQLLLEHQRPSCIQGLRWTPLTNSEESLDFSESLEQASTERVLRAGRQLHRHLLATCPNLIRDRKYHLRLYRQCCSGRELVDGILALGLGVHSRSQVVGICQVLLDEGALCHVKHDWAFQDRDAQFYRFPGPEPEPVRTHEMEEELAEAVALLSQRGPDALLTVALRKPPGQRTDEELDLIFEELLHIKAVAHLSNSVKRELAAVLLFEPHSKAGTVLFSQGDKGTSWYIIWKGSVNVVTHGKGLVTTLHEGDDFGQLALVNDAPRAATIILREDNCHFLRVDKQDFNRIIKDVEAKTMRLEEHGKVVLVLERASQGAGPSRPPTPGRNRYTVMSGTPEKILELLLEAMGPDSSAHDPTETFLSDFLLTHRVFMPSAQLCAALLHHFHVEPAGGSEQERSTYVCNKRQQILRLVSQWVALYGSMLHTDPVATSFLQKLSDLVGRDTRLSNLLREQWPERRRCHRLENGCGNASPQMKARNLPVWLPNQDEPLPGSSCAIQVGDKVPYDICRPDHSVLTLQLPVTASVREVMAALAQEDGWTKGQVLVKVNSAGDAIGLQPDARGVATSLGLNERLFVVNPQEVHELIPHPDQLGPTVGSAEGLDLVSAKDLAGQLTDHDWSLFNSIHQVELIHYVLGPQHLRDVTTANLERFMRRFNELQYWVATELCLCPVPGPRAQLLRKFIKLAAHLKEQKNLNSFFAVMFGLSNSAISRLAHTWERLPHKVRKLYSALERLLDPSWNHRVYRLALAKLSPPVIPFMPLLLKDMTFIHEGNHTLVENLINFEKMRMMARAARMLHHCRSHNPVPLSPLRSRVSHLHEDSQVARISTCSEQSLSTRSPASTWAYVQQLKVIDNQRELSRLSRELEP
Summary of the method: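 Nucleotide exchange uses 100 nM EPAC1, 250 nM RAP1B-BODIPY-GDP and 50 uM GDP, with compounds in a concentration-titration series. After 5 min at room temperature, fluorescence (480 nm ex/540 nm em) is read every 5 min for 30 min. Data are normalized to control ATA and DMSO.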

[17] = biological target: Rap guanine nucleotide exchange factor 4 (Homo sapiens) (UniProt Q8WZA2); assay: Confirmatory qHTS for antagonist of cAMP-regulated guanine nucleotide exchange factor 4 (EPAC2) (AID 1645885); settings: EPAC2 Rap1B-BODIPY-GDP exchange fluorescence, biochemical; series mostly up to 114 µM; note: % is set by controls: 0 for no effect and ±100 for the full control effect; nearly all actives have a fitted effect of over 25% in size
Rap guanine nucleotide exchange factor 4 (Homo sapiens), sequence (Q8WZA2 whole entry, looked up): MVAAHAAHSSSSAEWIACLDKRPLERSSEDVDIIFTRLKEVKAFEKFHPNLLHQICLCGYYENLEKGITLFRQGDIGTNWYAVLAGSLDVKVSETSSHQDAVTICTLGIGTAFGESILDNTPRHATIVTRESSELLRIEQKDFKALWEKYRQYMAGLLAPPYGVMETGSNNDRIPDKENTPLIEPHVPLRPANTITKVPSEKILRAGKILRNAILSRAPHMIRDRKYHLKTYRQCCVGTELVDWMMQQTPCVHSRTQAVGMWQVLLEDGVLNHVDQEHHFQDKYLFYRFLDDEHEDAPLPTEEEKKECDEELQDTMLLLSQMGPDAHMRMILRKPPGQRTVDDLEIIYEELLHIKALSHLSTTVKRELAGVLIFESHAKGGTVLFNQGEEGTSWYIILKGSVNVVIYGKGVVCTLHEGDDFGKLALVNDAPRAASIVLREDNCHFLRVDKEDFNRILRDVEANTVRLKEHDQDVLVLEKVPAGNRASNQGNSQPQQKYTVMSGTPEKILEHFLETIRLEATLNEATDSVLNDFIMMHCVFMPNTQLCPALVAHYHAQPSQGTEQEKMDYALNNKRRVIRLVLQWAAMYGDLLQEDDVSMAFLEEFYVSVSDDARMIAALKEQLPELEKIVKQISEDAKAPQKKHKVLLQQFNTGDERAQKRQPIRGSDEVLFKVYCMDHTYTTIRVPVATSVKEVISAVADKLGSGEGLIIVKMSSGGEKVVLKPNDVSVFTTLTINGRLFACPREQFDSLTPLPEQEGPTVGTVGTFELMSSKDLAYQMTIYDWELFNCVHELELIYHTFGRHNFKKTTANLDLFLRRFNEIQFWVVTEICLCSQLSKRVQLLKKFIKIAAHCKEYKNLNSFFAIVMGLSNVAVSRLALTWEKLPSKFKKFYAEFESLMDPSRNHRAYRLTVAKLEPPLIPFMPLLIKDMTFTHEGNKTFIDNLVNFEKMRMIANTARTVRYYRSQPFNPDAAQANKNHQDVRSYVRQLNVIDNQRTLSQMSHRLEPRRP

[18] = biological target: Cytochrome P450 3A4 (Homo sapiens) (UniProt P08684); assay: qHTS Assay for Activators of Cytochrome P450 3A4 (AID 885); settings: recombinant CYP3A4, Luciferin-PPXE luminescence, 60 min; series mostly up to 57.1 µM; note: nearly all actives have a fitted effect of over 65% in size
Summary of the method: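 20nM CYP3A4 + 25uM Luciferin-PPXE (=KM), 200mM KPO4; cpd 10 min RT; NADPH regen, 60 min RT; stop w/ detection buffer, 20 min; luminescence. Normalized to 57 uM ketoconazole.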

[19] = biological target: Rap guanine nucleotide exchange factor 3 (Homo sapiens) (UniProt O95398); assay: Confirmatory qHTS for agonist of cAMP-regulated guanine nucleotide exchange factor 3 (EPAC1) (AID 1645881); settings: EPAC1 Rap1B BODIPY-GDP exchange fluorescence, 100% = cAMP control response; series mostly up to 154 µM;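 note: EPAC1 catalysed release of BODIPY-GDP from Rap1B seen as fluorescence loss; nearly all actives have a fitted effect of over 75% in size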
[20] = biological target: Rap guanine nucleotide exchange factor 4 (Homo sapiens) (UniProt Q8WZA2); assay: Confirmatory qHTS for agonist of cAMP-regulated guanine nucleotide exchange factor 4 (EPAC2) (AID 1645884); settings: EPAC2 GEF activity, Rap1B-BODIPY-GDP fluorescence, percent relative to cAMP agonist control; series mostly up to 154 µM;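 note: nucleotide exchange releases bodipy-GDP from Rap1 and this lowers its fluorescence; % is set by controls: 0 for no effect and ±100 for the full control effect; nearly all actives have a fitted effect of over 65% in size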
[21] = biological target: Ubiquitin carboxyl-terminal hydrolase 1 (Homo sapiens) (UniProt O94782); assay: Inhibitors of USP1/UAF1: Pilot qHTS (AID 504865); settings: purified USP1/UAF1, Ub-rhodamine cleavage fluorescence; series mostly up to 54.9 µM;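 note: rhodamine fluorescence freed from ubiquitin-rhodamine substrate followed over time; top concentration of the series differs between compounds; % is set by controls: 0 for no effect and ±100 for the full control effect; nearly all actives have a fitted effect of over 35% in size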
Summary of the method: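 Deubiquitinase activity followed as kinetic rhodamine fluorescence release from 150 nM Ub-Rho. 1 nM USP1/UAF1 with compound, after 15 min room-temperature preincubation, in HEPES pH 7.8 buffer containing TCEP, EDTA, BSA and Tween-20.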

[22] = measured here: cell count channel max response
[23] = measured here: lipid channel max response

With `COCCn1c(=O)c(-c2cccs2)nc2cnc(N(C)C)nc21` the Potency [1] was > 11.4 µM (inactive), the activity change, negative = inhibition [2] was -5.67% (inactive) and the Potency [3] was 2 µM (active). The activity change, negative = inhibition [4] was 10.2% (inactive), the activity, negative = inhibition [5] was -4.44% (inactive) and the Potency [6] was > 9.22 µM (inactive). For the same compound, the Potency [7] was > 46 µM (inactive), the outcome [8] was “inactive” and the Potency [9] was “inactive”. For the same compound, the Potency [10] was 7.94 µM (active), the activity change, negative = inhibition [11] was 3.99% (inactive) and the max response [11, 22] was 26.2%. The max response [11, 23] was 28.7%, the Potency [12] was “inactive” and the Potency [13] was “inactive”. For the same compound, the Potency [14] was “inactive”, the Potency [15] was “inactive” and the Potency [16] was “inactive”. The Potency [17] was “inactive”.

For `COc1ccc(C(=O)N2CCC3(CC2)CN(c2ccncc2)C3)cc1`, the Potency [1] was > 11.4 µM (inactive), the activity change, negative = inhibition [2] was 4.67% (inactive) and the Potency [3] was “inactive”. For the same compound, the activity change, negative = inhibition [4] was -16% (inactive), the activity, negative = inhibition [5] was 5.81% (inactive) and the Potency [9] was “inactive”. For the same compound, the Potency [18] was “inactive”, the activity change, negative = inhibition [11] was -1.18% (inactive) and the max response [11, 22] was -4.69%. The max response [11, 23] was -4.19%, the Potency [15] was “inactive” and the Potency [16] was “inactive”. The outcome [19] was “inactive”, the outcome [20] was “inactive” and the Potency [17] was “inactive”.

In the case of `C=C1C[C@H](OC(=O)C(C)(O)CCl)C2C(=C)C(=O)O[C@@H]2C2C1C[C@H](O)[C@]2(O)CCl` (some centres undefined), the Potency [15] is reported as “inactive”.

With `CC(=O)NCCNc1cc(-c2ccccc2CN(C)C)ncn1` the Potency [1] was > 11.4 µM (inactive), the activity change, negative = inhibition [2] was 3.33% (inactive) and the Potency [3] was “inactive”. For the same compound, the activity change, negative = inhibition [4] was -5.44% (inactive), the activity, negative = inhibition [5] was 2.18% (inactive) and the Potency [6] was > 46 µM (inactive). The Potency [7] was > 46 µM (inactive), the outcome [8] was “inactive” and the Potency [9] was “inactive”. The activity change, negative = inhibition [11] was -0.819% (inactive), the max response [11, 22] was 11.1% and the max response [11, 23] was 8.32%. The Potency [12] was “inactive”, the Potency [13] was “inactive” and the Potency [14] was “inactive”. The Potency [21] was “inactive” and the Potency [15] was “inactive”.

For `CN(C)c1ncc2nc(-c3cccs3)c(=O)n(CCC#N)c2n1`, the Potency [1] was > 11.4 µM (inactive), the activity change, negative = inhibition [2] was 0.25% (inactive) and the activity, negative = inhibition [5] was 4.64% (inactive). The Potency [6] was > 9.22 µM (inactive), the Potency [7] was > 46 µM (inactive) and the outcome [8] was “inactive”. For the same compound, the Potency [9] was “inactive”, the activity change, negative = inhibition [11] was 5.59% (inactive) and the max response [11, 22] was 20.3%. The max response [11, 23] was 26.4%, the Potency [12] was “inactive” and the Potency [13] was “inactive”. For the same compound, the Potency [14] was “inactive”, the Potency [21] was “inactive” and the Potency [15] was “inactive”. The Potency [16] was “inactive” and the Potency [17] was “inactive”.

Source: PubChem BioAssay (NCATS)
